Screening results: PubChem BioAssay, Buhrlage Lab, Dana-Farber Cancer Institute and Novartis Institutes for BioMedical Research (Cambridge, Mass)
Compounds with a hit are over-represented: about 13% of the library has one in this group of screens.
USP28 block: inhibitors of human USP28 deubiquitinase. Ubiquitin carboxyl-terminal hydrolase 28 (Homo sapiens), Q96RU2. purified USP28, Ub-rhodamine cleavage fluorescence, 30 min. inhibition, % at 25 µM. 3% of 47,000 active. AID 1645857, 2021
USP30 inh: inhibitors of human USP30 deubiquitinase; Ubiquitin carboxyl-terminal hydrolase 30 (Homo sapiens), Q70CQ3; inhibition, % at 25 µM; purified USP30, Ub-rhodamine cleavage fluorescence; 5.3% of 47,000 active
USP7 inh: inhibitors of human USP7 deubiquitinase | inhibition, % at 20 µM | Ubiquitin carboxyl-terminal hydrolase 7 (Homo sapiens), Q93009 | AID 1645854, 2021 | 0.3% of 47,000 active | purified USP7, Ub-rhodamine cleavage fluorescence
USP10 block: inhibitors of human USP10 deubiquitinase. purified USP10, Ub-rhodamine fluorescence, 60 min. inhibition, % at 20 µM. 1.1% of 47,000 active
USP8 block: inhibitors of human USP8 deubiquitinase; Ubiquitin carboxyl-terminal hydrolase 8 (Homo sapiens), P40818; 4.2% of 47,000 active; inhibition, % at 20 µM; purified USP8, Ub-rhodamine cleavage fluorescence, 30 min; AID 1645853, 2021
USP17 inh: inhibitors of human USP17 deubiquitinase; Ubiquitin carboxyl-terminal hydrolase 17-like protein 5 (Homo sapiens), A8MUK1; purified USP17, Ub-rhodamine cleavage fluorescence, 3 h; inhibition, % at 50 µM; 6.5% of 47,000 active; AID 1645855, 2021
An asterisk follows results filed as active; i = inactive; x = not tested or not shown. Rule as the data show it: active = inhibition above about 30%; inactive = the rest.

SMILES | USP28 block | USP30 inh | USP7 inh | USP10 block | USP8 block | USP17 inh
Cc1c(C(=O)Nc2cccc(F)c2)nnn1-c1cccc2c1CCN(C(=O)NC(C)C)C2 | 6 | 11 | -5 | -1 | 10 | 12
Cc1ccc(F)cc1NC(=O)Cc1nnc(-c2ccc3ncccc3c2)o1 | 3 | 1 | 5 | -9 | 56* | 25
O=C(O)C1CCN(c2ccc([N+](=O)[O-])cc2)CC1 | -10 | -26 | 0 | -4 | -17 | -22
O=C(Nc1ccccc1Cc1ccccc1)c1nc2n(n1)-c1ccccc1S(=O)(=O)N2 | 10 | 18 | 17 | 46* | 59* | -2
COc1ccc(CNC(=O)CN2C(=O)CC(c3ccccc3)=Nc3ccccc32)cc1 | -3 | 0 | 10 | 28 | 29 | 83*
CC(C)(C)c1cc(N2CCOCC2)nc(SCc2cccc(C(=O)O)c2)n1 | 0 | 11 | -3 | 4 | 12 | 15
O=C(CCCc1ccccc1)N1CCN(c2ccc(-c3ccc4c(c3)OCO4)nn2)CC1 | 19 | 30* | 5 | 6 | 16 | 24
CC(=O)N1CC(C(=O)NCc2ccc3c(c2)OCO3)C1 | 9 | 28 | 3 | 6 | -16 | 2
COc1cccc(C(=O)Nc2nc3ccc(S(=O)(=O)N4CCOCC4)cc3s2)c1OC | x | x | 0 | 0 | 7 | 47*
O=C(c1c2c(N3CCCC3)ncnc2n2ccccc12)N1CCCC1 | -32 | -194 | -27 | -4 | 67* | 19
CCOc1ccc(NC(=O)CSc2nc3n[nH]c(C)c3c(=N)n2-c2ccc(OC)cc2)cc1 | 11 | 52* | 2 | 1 | 3 | 9
Nc1cc(C2CCN(S(=O)(=O)c3ccc4c(c3)CCCC4)CC2)no1 | 10 | 48* | 6 | 3 | 17 | 16
O=C(CSc1n[nH]c(-c2cc(Br)ccc2O)n1)NCCc1ccccc1 | 25 | 11 | -14 | 17 | 81* | 38*
COc1cc(C2C(C(C)=O)N3c4ccccc4C=CC3C23C(=O)c2ccccc2C3=O)cc(OC)c1OC (centres undefined) | -166 | i | -136 | -5 | -8 | -175
Cc1ccc(N(CC(=O)NC2CCCCC2)C(=O)CCC(=O)Nc2ccccn2)c(C)c1 | -4 | -1 | -18 | 5 | -6 | -10
CC(/C=C/C=C/C=C/C=C/C(O)=C1C(=O)C(CCC(=O)O)N(C)C1=O)=C\C(C)C(O[C@H]1C[C@H](O)[C@H](O)[C@@H](C)O1)C(C)C (some centres undefined) | -77 | i | -69 | -5 | -268 | -83
O=c1[nH]c2ccccc2cc1CN(Cc1ccco1)S(=O)(=O)c1ccc(F)cc1 | 34* | 51* | 7 | 16 | 10 | 36*
Fc1ccc2[nH]c3c(N4CCCC4)ncnc3c2c1 | -1 | 6 | 2 | 5 | 14 | -9
Cc1cc(C)n(-c2ccnc(N3CCC(C(=O)N4CCC(C)CC4)CC3)n2)n1 | 13 | 9 | -13 | 0 | 12 | 1
Cc1cc(C)n(-c2nnc(NCc3ccc(Cl)cc3)nn2)n1 | 19 | 25 | -29 | 2 | 45* | 27
Cc1ccc(CNc2cc(-n3cccn3)ncn2)cc1 | 31* | -3 | 0 | 5 | 0 | 20
O=C(NC1CCCCC1)c1ccc2c(c1)nnn2CCN1CCOCC1 | -3 | 5 | 2 | -3 | 12 | 3
O=C(CSc1cc(N2CCCCC2)ncn1)Nc1ccc2c(c1)OCCO2 | 49* | -12 | -2 | -3 | -15 | -9
O=C(Cn1cnc2ccccc21)N1CCc2ccccc21 | 5 | -8 | 3 | 0 | 1 | 34*
O=C(O)c1ccccc1N(Cc1ccccc1)C(=O)COc1ccccc1 | -6 | -56 | 1 | 3 | -6 | 9
SMILES | USP28 block | USP30 inh | USP7 inh | USP10 block | USP8 block | USP17 inh
Cc1ccc(CNS(=O)(=O)c2ccc3onc(C(=O)N4CCOCC4)c3c2)cc1 | -3 | -12 | 0 | 0 | -18 | -7
COc1ccc(C(=O)C2CC(=O)Nc3c2c(C)nn3-c2ccc(Br)cc2)cc1 (centres undefined) | 10 | 23 | 8 | 20 | 30* | 58*
CCCSc1nc(SCC(=O)Nc2ccccc2)c2c3c(sc2n1)COC(C)(C)C3 | 0 | -25 | x | -3 | -4 | -10
CSc1cccc(NC(=O)C2C3C=CC4(O3)C2C(=O)N(C2CCCCCC2)C4C(=O)NC2CCCCC2)c1 (centres undefined) | 3 | 8 | -194 | 9 | 0 | 4
CCOc1ccc(-c2nnc(-c3cnc4onc(C5CCCC5)c4c3)o2)cc1 | 0 | 1 | 12 | 32* | 28 | 2
CCC(Cc1ccccc1)NC(=O)c1cc2sc(Cl)cc2n1C (centres undefined) | -24 | -23 | -4 | 1 | -47 | -13
CCOc1ccccc1NC(=O)CN1C(=O)C2CCCC2=Nc2ccccc21 (centres undefined) | 2 | -2 | 9 | 16 | 19 | 8
CC(C)OCCCn1c(=O)c2ccccc2n2c(CCC(=O)N3CCN(c4ccccn4)CC3)nnc12 | -4 | -2 | -2 | -1 | -17 | -4
O=C(NC(Cc1ccccc1)c1nc2ccccc2[nH]1)c1nc(Cl)ccc1Cl (centres undefined) | 24 | -58 | 4 | -3 | -6 | 23
Cc1ccc(Cn2c(=O)c3ccccc3n3c(CCC(=O)NCC4CCCO4)nnc23)cc1 (centres undefined) | 15 | 39* | -1 | 3 | 19 | x
COc1ccc(NC(=O)COc2cc(CSc3ccccc3)ncc2OC)cc1 | 17 | 43* | -8 | 3 | 21 | 61*
COc1ccc(C(=O)CS(=O)(=O)c2ccccc2)cc1 | 5 | 20 | 3 | 5 | 5 | 9
Cc1cccc(N2C(=O)/C(=C\c3cc(C#N)n(C)c3C)c3ccccc3C2=O)c1 | 6 | -57 | 10 | 35* | 56* | 20
O=C(N[C@H]1CCCc2ccccc21)c1cc(-c2ccco2)on1 | 0 | -155 | 4 | -6 | 33* | 47*
O=C(NCc1cccnc1)c1nnn(-c2ccc(F)cc2)c1-c1ccncc1 | -10 | 0 | 1 | 0 | -3 | -4
Cc1cc(Nc2ccc3c(c2)OCO3)n2ncnc2n1 | -22 | -132 | -6 | -8 | -11 | 3
COc1ccc(NS(=O)(=O)c2cc(-c3cnc(C4CC4)o3)ccc2C)cc1OC | -7 | -23 | -2 | 1 | -5 | -6
